Screening data (PubChem)
Pf Dd2 growth: Plasmodium falciparum Dd2 growth inhibition; P. falciparum Dd2 growth, SYBR Green, 72 h; Potency, µM (top dose mostly 28.9 µM), inactives show top-dose activity, negative = inhibition, usual class: inhibitors; hit rate 4.3% among 120,000; AID 1347417; active = well fitted inhibition curve with a large enough effect;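 also: plate controls were DMSO vehicle for no effect and reference drug for full effect; nearly all actives have a fitted effect of over 65% in size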
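Infected erythrocytes (Dd2, 0.3% parasitemia, 2.5% hematocrit final) are added to compound in RPMI-1640/Albumax II medium, grown 72 h at 37C in low oxygen, then lysed with saponin/Triton-X containing SYBR Green and read by fluorescence.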
An asterisk follows results filed as active; i = inactive; [ ] = another dose, or the depositor's remark. Only a selection was taken, and hits are over-represented in it overall. Potency is read from the fitted curve at half-maximal effect.

SMILES	Pf Dd2 growth
CCc1noc([C@@H]2CC(F)(F)CN2C(=O)c2ccc(C#N)cc2)n1	27.7%
CCOC(=O)c1[nH]c2c(c1Cc1ccccc1OC)C(=O)CC(c1ccccc1)C2 (stereo not drawn)	11.2µM*
Cn1cccc1C(=O)N1C[C@@H](Oc2ccccc2)C[C@@H]1C(=O)N1CCOCC1	-3.9%
N#Cc1cccc(CN2CC[C@@H]3OCC(=O)N(Cc4c[nH]c5ccccc45)[C@H]3CC2)c1	i
COc1ccc(NC(=O)c2nn(C)c3c2CSc2ccc(C)cc2-3)cc1OC	i
CC(C)N1C[C@H](O)C[C@H]1c1nnc2n1CCN(C(=O)Cc1cccc(F)c1)CC2	-13.7%
O=C1NCCCCCCN(C(=O)c2ccco2)[C@H]2CCCC[C@@H]12	-1.5%
O=C(NCc1cccs1)c1nc(-c2cccc(C(F)(F)F)c2)c2cnccn12	1.78µM*
CCC(=O)N1CCc2cc(Br)cc(S(=O)(=O)CCC(=O)Nc3cccc(Cl)c3)c21	7.08µM*
CCOc1ccc(-c2ccnc(N3CCOC(CN)C3)n2)cc1C(=O)O (stereo not drawn)	-11.4%
CCc1nc2c(c(-c3ccc(Cl)cc3)n1)CCN(Cc1ccnn1C)CC2	i
O=C(c1ccco1)N1CCN(c2ncncc2-c2nc(-c3ccccc3)no2)CC1	3.98µM*
O=C(c1ccccc1F)N1CCC(c2nn(Cc3ccccc3)c(=O)[nH]2)CC1	26.6%
COc1ccc(-c2nc(C3CC3)nc3c2CCN(Cc2cncs2)CC3)cc1	10µM*
CCC(=O)N1CCN(C(=O)N2CC3CC(C2)[C@H]2CCCC(=O)N2C3)CC1 (stereo partly drawn)	13.7%
CCN1C(=O)CCN(S(=O)(=O)c2cccc3cccnc23)CC12CCOCC2	-22.1%
Clc1ccc2nc(-c3ccc(N4CCOCC4)cc3)c(Nc3ccccc3)n2c1	-28.8%
COCCNC(=O)C[C@@H]1C[C@H]2O[C@H](CNC(=O)Nc3cccnc3)[C@@H](O)[C@H]2O1	30.8%[44.1 µM]
Cc1ccc(F)cc1S(=O)(=O)N(C)CC1CCOC1 (stereo not drawn)	i[5.79 µM]
CS(=O)(=O)Nc1ccc(C2(C(=O)N3CCN(c4ccccn4)CC3)CCCCC2)cc1	i
CC(=O)N1CCC(c2nn(-c3ccc(Cl)cc3)c(=O)[nH]2)CC1	i
COc1ccccc1C(=O)N1c2ccccc2C(C)(c2ccc(Cl)cc2)CC1(C)C (stereo not drawn)	8.91µM*
CC(C)c1ccc(-c2nc(C3CC(=O)N(c4ccc(Cl)cc4)C3)no2)cc1 (stereo not drawn)	38.0%
Cc1cccc2oc(CNC(=O)[C@H]3CCC[C@H](O)C3)nc12	-11.9%
O=C1CCN(S(=O)(=O)c2ccccc2)CCCC(C(=O)NCc2cccnc2)CCN1 (stereo not drawn)	-2.7%
SMILES	Pf Dd2 growth
Cc1ccc(C(=O)N2CCc3sc(C(=O)NCc4ccc(C)o4)cc3C2)cc1	11.2µM*
COC(=O)CNC(=O)c1nc(-c2ccc(Cl)cc2Cl)c2cnccn12	-22.0%
O=C(c1cccc(O)c1)N1CCCC(CCc2cccc(C(F)(F)F)c2)C1 (stereo not drawn)	i
COc1ccc(S(=O)(=O)N2CCc3c(C(=O)NCc4cccc(F)c4)cccc32)cc1	i
CCOC(=O)c1ccc(NC(=O)c2cc3sccc3n2Cc2ccc(Cl)cc2)cc1	-4.9%
CCOC(=O)CCNC(=O)N1CCC[C@H](n2c(=O)n(CC3CC3)c3cccnc32)C1	-15.2%
CC(=O)Nc1ccc(S(=O)(=O)N[C@H]2CO[C@H]3[C@@H]2OC[C@@H]3Nc2nccc(C(C)(C)C)n2)cc1	-9.0%
CCc1ccc(C(=O)N2[C@@H]3CC[C@H]2CC(NC(=O)c2ccncc2)C3)cc1 (stereo partly drawn)	-14.1%
COc1ccc(CCNC(=O)C2(c3ccc(Cl)cc3)CCOCC2)cc1	5.0%
COc1ccc(C(=O)N2CCCC(c3nc(-c4cccnc4)no3)CCNC(=O)CC2)c(OC)n1 (stereo not drawn)	i
CCOc1ccccc1CN1CCCN(S(C)(=O)=O)C(c2ccccc2)CC(=O)NCC1 (stereo not drawn)	-0.9%
O=C1CO[C@H]2CN(Cc3ccc4c(c3)OCO4)C[C@H]2N1Cc1ccc(F)cc1	10µM*
Cc1cccc2cc(C(=O)N3CCCC(Nc4ccc(F)cc4)C3)oc12 (stereo not drawn)	-11.8%
COc1ccccc1C1NC(=O)N(CC2CC2)C2=C1C(=O)OC2 (stereo not drawn)	-26.2%
CN1C(=O)CC(C(=O)O)C12CCN(Cc1cn(C)nc1-c1ccccc1)CC2 (stereo not drawn)	-6.7%
C[S+](=O)([O-])c1ccc(-c2ncc3c(n2)OCCN(c2ccccc2)C3=O)cc1	-2.0%[44.1 µM]
COCCn1c(SCC(=O)c2ccc(C)cc2)nc2cc(C(=O)NC3CCCC3)ccc2c1=O	20.5%
Cc1cccc(NC(=O)c2c(Br)sc3c2CCCC3)c1	i
CCC1=C(C(=O)OC)C(c2ccccc2)N2C(CC(=O)N(C)Cc3ccccc3)=CSC2=N1 (stereo not drawn)	-24.1%
CSc1cccc(NC(=O)C2CCN(c3nc4ccccc4[nH]3)CC2)c1	i
Cc1ccc(C(=O)N2CC(c3nnc(C(C)C)o3)C3(CCOCC3)C2)cn1 (stereo not drawn)	-3.2%
Cn1cccc1CN1CCCC(COc2ccccc2C(=O)N2CCCCC2)C1 (stereo not drawn)	i
